Assay results reported in paper PMC11006913.

Legend:
Experiment in all cases: PBM; 200 nM protein, PBS
Conditions in all cases: dsDNA, one strand shown
[1] = molecular target: HOXA7 (Homo sapiens, UniProt P31268 116-202)
[2] = molecular target: HOXA7 (Homo sapiens, UniProt P31268 116-202, W177C)
[3] = molecular target: HOXC10 (Homo sapiens, UniProt Q9NYD6 254-340)
HOXC10, sequence (Q9NYD6 254-340): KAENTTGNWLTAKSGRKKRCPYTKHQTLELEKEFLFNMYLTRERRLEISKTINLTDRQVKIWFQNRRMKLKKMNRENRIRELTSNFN

HOXA7 (Homo sapiens, UniProt P31268 116-202, W177C), sequence (P31268 116-202 W177C): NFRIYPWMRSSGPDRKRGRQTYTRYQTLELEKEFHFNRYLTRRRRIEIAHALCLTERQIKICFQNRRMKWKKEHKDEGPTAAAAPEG
HOXA7 (Homo sapiens, UniProt P31268 116-202), sequence (P31268 116-202): as the sequence (P31268 116-202 W177C) above, with C62W counted along it

Sequence	binding signal [1]	binding signal [2]	binding signal [3]
CAGCAACC	8.52 upbm affinity estimate (log intensity, higher = more binding, comparable within an allelic series)	8.47 upbm affinity estimate (log intensity, higher = more binding, comparable within an allelic series)	–
AAGCGGCG	8.49 upbm affinity estimate (log intensity, higher = more binding, comparable within an allelic series)	8.33 upbm affinity estimate (log intensity, higher = more binding, comparable within an allelic series)	–
TACGTTAA	9.58 upbm affinity estimate (log intensity, higher = more binding, comparable within an allelic series)	8.79 upbm affinity estimate (log intensity, higher = more binding, comparable within an allelic series)	–
CCTTATAA	9.62 upbm affinity estimate (log intensity, higher = more binding, comparable within an allelic series)	8.88 upbm affinity estimate (log intensity, higher = more binding, comparable within an allelic series)	–
ATAAGTAT	9.57 upbm affinity estimate (log intensity, higher = more binding, comparable within an allelic series)	8.76 upbm affinity estimate (log intensity, higher = more binding, comparable within an allelic series)	–
AGGCCCAG	8.42 upbm affinity estimate (log intensity, higher = more binding, comparable within an allelic series)	8.28 upbm affinity estimate (log intensity, higher = more binding, comparable within an allelic series)	–
CGTGCAAG	8.47 upbm affinity estimate (log intensity, higher = more binding, comparable within an allelic series)	8.43 upbm affinity estimate (log intensity, higher = more binding, comparable within an allelic series)	–
CACCTACG	8.56 upbm affinity estimate (log intensity, higher = more binding, comparable within an allelic series)	8.57 upbm affinity estimate (log intensity, higher = more binding, comparable within an allelic series)	–
GGAACTCA	8.54 upbm affinity estimate (log intensity, higher = more binding, comparable within an allelic series)	8.56 upbm affinity estimate (log intensity, higher = more binding, comparable within an allelic series)	–
GAAGGGAC	8.46 upbm affinity estimate (log intensity, higher = more binding, comparable within an allelic series)	8.39 upbm affinity estimate (log intensity, higher = more binding, comparable within an allelic series)	–
CCTCGAGG	8.59 upbm affinity estimate (log intensity, higher = more binding, comparable within an allelic series)	8.59 upbm affinity estimate (log intensity, higher = more binding, comparable within an allelic series)	–
AGAATTAC	9.68 upbm affinity estimate (log intensity, higher = more binding, comparable within an allelic series)	8.8 upbm affinity estimate (log intensity, higher = more binding, comparable within an allelic series)	–
AATTGTAA	9.73 upbm affinity estimate (log intensity, higher = more binding, comparable within an allelic series)	8.68 upbm affinity estimate (log intensity, higher = more binding, comparable within an allelic series)	–
TAATTCAA	9.8 upbm affinity estimate (log intensity, higher = more binding, comparable within an allelic series)	8.74 upbm affinity estimate (log intensity, higher = more binding, comparable within an allelic series)	–
ACCTCGCT	8.51 upbm affinity estimate (log intensity, higher = more binding, comparable within an allelic series)	8.51 upbm affinity estimate (log intensity, higher = more binding, comparable within an allelic series)	–
CCATTATA	11.2 upbm affinity estimate (log intensity, higher = more binding, comparable within an allelic series)	8.97 upbm affinity estimate (log intensity, higher = more binding, comparable within an allelic series)	–
AGGTCAGA	8.56 upbm affinity estimate (log intensity, higher = more binding, comparable within an allelic series)	8.58 upbm affinity estimate (log intensity, higher = more binding, comparable within an allelic series)	–
AGCATGCT	8.54 upbm affinity estimate (log intensity, higher = more binding, comparable within an allelic series)	8.54 upbm affinity estimate (log intensity, higher = more binding, comparable within an allelic series)	–
AGGCTGGA	8.5 upbm affinity estimate (log intensity, higher = more binding, comparable within an allelic series)	8.45 upbm affinity estimate (log intensity, higher = more binding, comparable within an allelic series)	–
AGAGCAAG	8.36 upbm affinity estimate (log intensity, higher = more binding, comparable within an allelic series)	8.46 upbm affinity estimate (log intensity, higher = more binding, comparable within an allelic series)	–
GGGTACCC	8.53 upbm affinity estimate (log intensity, higher = more binding, comparable within an allelic series)	8.44 upbm affinity estimate (log intensity, higher = more binding, comparable within an allelic series)	–
CGCAGGTC	8.46 upbm affinity estimate (log intensity, higher = more binding, comparable within an allelic series)	8.44 upbm affinity estimate (log intensity, higher = more binding, comparable within an allelic series)	–
AGTAGCCG	8.51 upbm affinity estimate (log intensity, higher = more binding, comparable within an allelic series)	8.43 upbm affinity estimate (log intensity, higher = more binding, comparable within an allelic series)	–
CCCCGTTA	9.61 upbm affinity estimate (log intensity, higher = more binding, comparable within an allelic series)	8.75 upbm affinity estimate (log intensity, higher = more binding, comparable within an allelic series)	–
AGGCTCTC	8.46 upbm affinity estimate (log intensity, higher = more binding, comparable within an allelic series)	8.32 upbm affinity estimate (log intensity, higher = more binding, comparable within an allelic series)	–
CCCCCGAC	8.66 upbm affinity estimate (log intensity, higher = more binding, comparable within an allelic series)	8.36 upbm affinity estimate (log intensity, higher = more binding, comparable within an allelic series)	–

Sequence	binding signal [1]	binding signal [2]	binding signal [3]
ACCGCTCC	8.61 upbm affinity estimate (log intensity, higher = more binding, comparable within an allelic series)	8.49 upbm affinity estimate (log intensity, higher = more binding, comparable within an allelic series)	–
CTCAGCTC	8.44 upbm affinity estimate (log intensity, higher = more binding, comparable within an allelic series)	8.39 upbm affinity estimate (log intensity, higher = more binding, comparable within an allelic series)	–
AGACGGGA	8.62 upbm affinity estimate (log intensity, higher = more binding, comparable within an allelic series)	8.51 upbm affinity estimate (log intensity, higher = more binding, comparable within an allelic series)	–
AGAGCCTG	8.58 upbm affinity estimate (log intensity, higher = more binding, comparable within an allelic series)	8.43 upbm affinity estimate (log intensity, higher = more binding, comparable within an allelic series)	–
AGAAGAAA	8.53 upbm affinity estimate (log intensity, higher = more binding, comparable within an allelic series)	8.55 upbm affinity estimate (log intensity, higher = more binding, comparable within an allelic series)	–
AGATAAAC	9.31 upbm affinity estimate (log intensity, higher = more binding, comparable within an allelic series)	8.79 upbm affinity estimate (log intensity, higher = more binding, comparable within an allelic series)	–
ATATTGTA	9.55 upbm affinity estimate (log intensity, higher = more binding, comparable within an allelic series)	8.9 upbm affinity estimate (log intensity, higher = more binding, comparable within an allelic series)	–
AAATGGGG	9.82 upbm affinity estimate (log intensity, higher = more binding, comparable within an allelic series)	8.64 upbm affinity estimate (log intensity, higher = more binding, comparable within an allelic series)	–
CTGGATGC	8.4 upbm affinity estimate (log intensity, higher = more binding, comparable within an allelic series)	8.44 upbm affinity estimate (log intensity, higher = more binding, comparable within an allelic series)	–
AGCAGAAG	8.46 upbm affinity estimate (log intensity, higher = more binding, comparable within an allelic series)	8.54 upbm affinity estimate (log intensity, higher = more binding, comparable within an allelic series)	–
CCATTACA	10.6 upbm affinity estimate (log intensity, higher = more binding, comparable within an allelic series)	8.97 upbm affinity estimate (log intensity, higher = more binding, comparable within an allelic series)	–
GAGCCAGC	8.52 upbm affinity estimate (log intensity, higher = more binding, comparable within an allelic series)	8.41 upbm affinity estimate (log intensity, higher = more binding, comparable within an allelic series)	–
CGCTGTGC	8.49 upbm affinity estimate (log intensity, higher = more binding, comparable within an allelic series)	8.35 upbm affinity estimate (log intensity, higher = more binding, comparable within an allelic series)	–
CCTTCCGC	8.39 upbm affinity estimate (log intensity, higher = more binding, comparable within an allelic series)	8.37 upbm affinity estimate (log intensity, higher = more binding, comparable within an allelic series)	–
GCTTTCGA	8.45 upbm affinity estimate (log intensity, higher = more binding, comparable within an allelic series)	8.45 upbm affinity estimate (log intensity, higher = more binding, comparable within an allelic series)	–
CGGTCCGC	8.63 upbm affinity estimate (log intensity, higher = more binding, comparable within an allelic series)	8.41 upbm affinity estimate (log intensity, higher = more binding, comparable within an allelic series)	–
CAGAGGAG	8.43 upbm affinity estimate (log intensity, higher = more binding, comparable within an allelic series)	8.46 upbm affinity estimate (log intensity, higher = more binding, comparable within an allelic series)	–
CCATTTAA	10.5 upbm affinity estimate (log intensity, higher = more binding, comparable within an allelic series)	8.76 upbm affinity estimate (log intensity, higher = more binding, comparable within an allelic series)	–
CGGAAGGC	8.5 upbm affinity estimate (log intensity, higher = more binding, comparable within an allelic series)	8.35 upbm affinity estimate (log intensity, higher = more binding, comparable within an allelic series)	–
AGGCAAGG	8.35 upbm affinity estimate (log intensity, higher = more binding, comparable within an allelic series)	8.48 upbm affinity estimate (log intensity, higher = more binding, comparable within an allelic series)	–
GATTAAAC	9.54 upbm affinity estimate (log intensity, higher = more binding, comparable within an allelic series)	8.63 upbm affinity estimate (log intensity, higher = more binding, comparable within an allelic series)	–
CGCGTTTC	8.49 upbm affinity estimate (log intensity, higher = more binding, comparable within an allelic series)	8.39 upbm affinity estimate (log intensity, higher = more binding, comparable within an allelic series)	–
TAGTTTAA	9.76 upbm affinity estimate (log intensity, higher = more binding, comparable within an allelic series)	8.8 upbm affinity estimate (log intensity, higher = more binding, comparable within an allelic series)	–
GCGGCTAC	8.37 upbm affinity estimate (log intensity, higher = more binding, comparable within an allelic series)	8.37 upbm affinity estimate (log intensity, higher = more binding, comparable within an allelic series)	–
AGCCGCTG	8.52 upbm affinity estimate (log intensity, higher = more binding, comparable within an allelic series)	8.43 upbm affinity estimate (log intensity, higher = more binding, comparable within an allelic series)	–
CCATGCTC	8.55 upbm affinity estimate (log intensity, higher = more binding, comparable within an allelic series)	8.51 upbm affinity estimate (log intensity, higher = more binding, comparable within an allelic series)	–

Sequence	binding signal [1]	binding signal [2]	binding signal [3]
CAGCGTGG	8.45 upbm affinity estimate (log intensity, higher = more binding, comparable within an allelic series)	8.4 upbm affinity estimate (log intensity, higher = more binding, comparable within an allelic series)	–
AGAATGAT	9.52 upbm affinity estimate (log intensity, higher = more binding, comparable within an allelic series)	8.8 upbm affinity estimate (log intensity, higher = more binding, comparable within an allelic series)	–
ACCTGCAC	8.57 upbm affinity estimate (log intensity, higher = more binding, comparable within an allelic series)	8.45 upbm affinity estimate (log intensity, higher = more binding, comparable within an allelic series)	–
GTCATGAA	–	–	10.8 upbm affinity estimate (log intensity, higher = more binding, comparable within an allelic series)
AGAAGGCG	8.35 upbm affinity estimate (log intensity, higher = more binding, comparable within an allelic series)	8.41 upbm affinity estimate (log intensity, higher = more binding, comparable within an allelic series)	–
AGATGTTA	–	–	10.8 upbm affinity estimate (log intensity, higher = more binding, comparable within an allelic series)
ATCATCTA	9.36 upbm affinity estimate (log intensity, higher = more binding, comparable within an allelic series)	8.74 upbm affinity estimate (log intensity, higher = more binding, comparable within an allelic series)	–
CTGAAGGC	8.34 upbm affinity estimate (log intensity, higher = more binding, comparable within an allelic series)	8.31 upbm affinity estimate (log intensity, higher = more binding, comparable within an allelic series)	–
ATGCCATA	–	–	11 upbm affinity estimate (log intensity, higher = more binding, comparable within an allelic series)
CAAAGCGG	8.47 upbm affinity estimate (log intensity, higher = more binding, comparable within an allelic series)	8.45 upbm affinity estimate (log intensity, higher = more binding, comparable within an allelic series)	–
GGCGGTCA	8.58 upbm affinity estimate (log intensity, higher = more binding, comparable within an allelic series)	8.5 upbm affinity estimate (log intensity, higher = more binding, comparable within an allelic series)	–
ATTCGTAA	–	–	10.8 upbm affinity estimate (log intensity, higher = more binding, comparable within an allelic series)
ACCAATAC	–	–	10.6 upbm affinity estimate (log intensity, higher = more binding, comparable within an allelic series)
GGTTATAC	–	–	10.8 upbm affinity estimate (log intensity, higher = more binding, comparable within an allelic series)
AGTAGTTA	10 upbm affinity estimate (log intensity, higher = more binding, comparable within an allelic series)	8.75 upbm affinity estimate (log intensity, higher = more binding, comparable within an allelic series)	–
CACGGAAG	8.42 upbm affinity estimate (log intensity, higher = more binding, comparable within an allelic series)	8.45 upbm affinity estimate (log intensity, higher = more binding, comparable within an allelic series)	–
CGCTGAAG	8.52 upbm affinity estimate (log intensity, higher = more binding, comparable within an allelic series)	8.44 upbm affinity estimate (log intensity, higher = more binding, comparable within an allelic series)	–
CAATTGCG	9.48 upbm affinity estimate (log intensity, higher = more binding, comparable within an allelic series)	8.54 upbm affinity estimate (log intensity, higher = more binding, comparable within an allelic series)	–
AGATATGG	–	–	10.7 upbm affinity estimate (log intensity, higher = more binding, comparable within an allelic series)
CAAGCACC	8.65 upbm affinity estimate (log intensity, higher = more binding, comparable within an allelic series)	8.49 upbm affinity estimate (log intensity, higher = more binding, comparable within an allelic series)	–
GCTCGGTA	8.46 upbm affinity estimate (log intensity, higher = more binding, comparable within an allelic series)	8.43 upbm affinity estimate (log intensity, higher = more binding, comparable within an allelic series)	–
CGACTAGC	8.47 upbm affinity estimate (log intensity, higher = more binding, comparable within an allelic series)	8.47 upbm affinity estimate (log intensity, higher = more binding, comparable within an allelic series)	–
ACCCCCCT	8.3 upbm affinity estimate (log intensity, higher = more binding, comparable within an allelic series)	8.32 upbm affinity estimate (log intensity, higher = more binding, comparable within an allelic series)	–
TGTTACAA	–	–	10.6 upbm affinity estimate (log intensity, higher = more binding, comparable within an allelic series)
GACAGTAA	–	–	11 upbm affinity estimate (log intensity, higher = more binding, comparable within an allelic series)
